Results as given in PubChem BioAssay (EPA / NIEHS).
More than one record can exist for a structure, and the calls need not agree. Activity calls are given as the source filed them. Rule for the calls: active = hit-call score of the fitted dose curve at least 0.9, where 1 is the maximum; inactive = score below 0.9.

Read-out: cysteine-aspartic acid protease (CASP8), CASP8 (gene 841)
Test: LTEA_HepaRG_CASP8: Life Technologies and Expression Analysis (LTEA) Assay for cysteine-aspartic acid protease (CASP8) using HepaRG (AID 2283480)
Conditions: mRNA level, 48 h; actives raise or lower the signal
Method: LTEA_HepaRG is a cell based, multiplexed-readout assay that uses HepaRG, a human liver cell line, with measurements taken at 48 hours after chemical dosing on a 96-well plate.LTEA_HepaRG_CASP8 is one of 102 assay component(s) measured in the LTEA HepaRG cell culture assay. It is a marker of Cell proliferation, survival, death.Data from the assay component LTEA_HepaRG_CASP8 was analyzed into 1 endpoint. This assay endpoint, LTEA_HepaRG_CASP8, was analyzed with bidirectional fitting relative to DMSO as the negative control and baseline of activity. Using a type of inducible reporter, measures of mRNA induction for gain or loss-of-signal activity can be used to understand regulation of transcription factor activity. To generalize the intended target to other relatable targets, this assay endpoint is annotated to the protease intended target family, where the subfamily is cysteine protease.
A total of 1060 chemcials from the ToxCast library were tested in eight-point concentration-response experiments. Cell culture and cytotoxicity assays were conducted at Thermo Fisher Scientific's Custom Services facility (Madison, WI). A single lot of human HepaRG cells (Thermo Fisher Scientific, Frederick, MD) was used for the cell culture experiments. 96-well format collagen type I coated plates of human HepaRG cells were prepared using established methods. Briefly, cryopreserved HepaRG cells were thawed, plated at a density of approximately 100,000 cells/well in HepaRG Thaw, Plate, and General Purpose media (HPRG770, Thermo Fisher Scientific), and incubated for 48 hours. 0.5% DMSO was selected as vehicle control to balance the requisite need of DMSO in HepaRG cultures to maintain differentiation (for example, baseline metabolism, proportions of hepatocytes vs. cholangiocytes), while enabling further hepatic receptor pathway activation (for example, PXR and CAR) in response to chemical exposure. 48 hours after plating, the culture medium was replaced with HepaRG Serum-Free Incudtion Media. Cells were exposed to each test chemical in duplicate and maintained in CO2 incubators for another 48 hours. Chemical plates were thawed to room temperature and 200x concentrations of treatment groups were prepared. 8-point conentration-reponse curves were made with the highest exposure at 100 uM, followed by half-log dilutions, all in 0.5% DMSO. Each test plate contained variouse controls, induction positive controls (1mM phenobarbital), cytotoxicity positive controls ([…] aflatoxin B1), vehicle controls (0.5% DMSO), and total lysis controls (0.5% DMSO). Cell morphology images were taken using an Essen IncuCyte FLR automated microscope, with six 96-well plates imaged in about 24 minutes. Images were captured and exported and JPEG files. Spent culture media was transfered to black-well plates for the LDH assay, and remaining media was sorted at -80 C for later use. Cells were treated with RLT buffer and frozen until shipped for gene expression analysis. Total RNA was isolated from the cell suspension in 75 uL of Buffer RLT (Qiagen, Germantown, MD 20874) by Quintiles/Expression Analysis (Durham, NC) using a custom isolation procedure. Total RNA from each plate well was transferred to a preamplification plate. Fluidigm's 96.96 Dynamic ArrayTM (Fluidigm, Amsterdam, the Netherlands) technology was used for gene expression analyses by quantitative reverse transcription polymerase chain reaction (qRT-PCR, performed by Quintiles/Expression Analysis, Durham, NC)89. Standard TaqManTM Assays (Applied Biosystems/ThermoFisher Scientific, Foster City, CA) were used to assess the expression of 93 genes selected based on their selectivity and sensitivity to important hepatic receptors known to be modulated by environmental chemicals; importance in human hepatocyte functionality; and hepatotoxicity. […]

| SMILES | AC50 | outcome |
| --- | --- | --- |
| O=S(=O)(O)C(F)(F)C(F)(F)C(F)(F)C(F)(F)C(F)(F)C(F)(F)C(F)(F)C(F)(F)F | 34.5 µM (active) | inactive |
| O=C(O)COc1ccc(Cl)cc1Cl |  | inactive |
| Cc1[nH]c(=O)n(C(C)(C)C)c(=O)c1Cl |  | inactive |
| CNC(=O)Oc1ccccc1OC(C)C |  | inactive |
| CCC(C)(C)C(=O)OC1=C(c2ccc(Cl)cc2Cl)C(=O)OC12CCCCC2 |  | inactive |
| N#Cc1c(Cl)c(Cl)c(Cl)c(C#N)c1Cl |  | inactive |
| CCC(C)(NC(=O)c1cc(Cl)c(C)c(Cl)c1)C(=O)CCl (stereo not given) | 89.8 µM (active) |  |
| CCOCN(C(=O)CCl)c1c(C)cccc1CC |  | inactive |
| CC1(C)C(C=C(Cl)Cl)C1C(=O)OC(C#N)c1ccc(F)c(Oc2ccccc2)c1 (stereo not given) |  | inactive |
| CC(C)N(C(=O)COc1nnc(C(F)(F)F)s1)c1ccc(F)cc1 |  | inactive |
| O=[N+]([O-])c1c(Cl)c(Cl)c(Cl)c(Cl)c1Cl |  | inactive |
| CC(C)(C)C(O)/C(=C\c1ccc(Cl)cc1Cl)n1cncn1 (stereo not given) | 80.6 µM (active) |  |
| C[C@H]1[C@H](c2ccc(Cl)cc2)SC(=O)N1C(=O)NC1CCCCC1 |  | inactive |
| O=C1c2ccccc2C(=O)N1SC(Cl)(Cl)Cl |  | inactive |
| CCc1ccc(C(=O)NN(C(=O)c2cc(C)cc(C)c2)C(C)(C)C)cc1 |  | inactive |
| COP(=O)(OC)OC=C(Cl)Cl |  | inactive |
| CNC(=O)Oc1cccc(N=CN(C)C)c1 |  | inactive |
| O=C(O)C(F)(F)C(F)(F)C(F)(F)C(F)(F)C(F)(F)C(F)(F)C(F)(F)F |  | inactive |
| CCCN(CCOc1c(Cl)cc(Cl)cc1Cl)C(=O)n1ccnc1 |  | inactive |
| O=[N+]([O-])/N=C1\NCCN1Cc1ccc(Cl)nc1 |  | inactive |

| SMILES | AC50 | outcome |
| --- | --- | --- |
| CCCN(CCC)c1c([N+](=O)[O-])cc(C(F)(F)F)cc1[N+](=O)[O-] |  | inactive |
| CC1(c2ccc(Oc3ccccc3)cc2)OC(=O)N(Nc2ccccc2)C1=O (stereo not given) | 11.7 µM (active) |  |
| O=C(O)CCCOc1ccc(Cl)cc1Cl |  | inactive |
| O=C(NC(=O)c1c(F)cccc1F)Nc1ccc(OC(F)(F)C(F)OC(F)(F)F)c(Cl)c1 (stereo not given) |  | inactive |
| CC(C)(C)C(O)C(Oc1ccc(Cl)cc1)n1cncn1 (stereo not given) |  | inactive |
| CCN(CC)C(=O)SCc1ccc(Cl)cc1 |  | inactive |
| COP(=S)(OC)Oc1ccc(SC)c(C)c1 |  | inactive |
| OCCOc1ccccc1 |  | inactive |
| CNC(=O)/C=C(\C)OP(=O)(OC)OC |  | inactive |
| C#CCN1C(=O)COc2cc(F)c(N3C(=O)C4=C(CCCC4)C3=O)cc21 |  | inactive |
| O=C(Nc1ccccc1)Nc1cnns1 |  | inactive |
| CC[C@H](C)[C@H]1O[C@]2(C=C[C@@H]1C)C[C@@H]1C[C@@H](C/C=C(\C)[C@@H](O[C@H]3C[C@H](OC)[C@@H](O[C@H]4C[C@H](OC)[C@@H](O)[C@H](C)O4)[C@H](C)O3)[C@@H](C)/C=C/C=C3\CO[C@@H]4[C@H](O)C(C)=C[C@@H](C(=O)O1)[C@]34O)O2 (tested in a mixture with another compound) |  | inactive |
| Clc1ccccc1-c1nnc(-c2ccccc2Cl)nn1 |  | inactive |
| COP(=S)(OC)Oc1ccc([N+](=O)[O-])cc1 |  | inactive |
| N#CN |  | inactive |
| Oc1ccc(Cl)cc1Cc1ccccc1 |  | inactive |
| ClC1C(Cl)C(Cl)C(Cl)C(Cl)C1Cl (stereo not given) |  | inactive |
| COc1nn(CSP(=S)(OC)OC)c(=O)s1 |  | inactive |
| CNC(=O)CSP(=S)(OC)OC |  | inactive |
